Test results as given in PubChem BioAssay (NCATS).
“And” between values parts separate entries of the source, which are not always exact repeats. Identical values can stand only once. Results filed as inconclusive are left out. More than one record can exist for a structure, and the calls need not agree. The source made the active and inactive calls. Calls come from the whole dose curve; as a rule, active = well fitted curve in the direction sought with a large enough effect; inconclusive = small, poorly fitted or top-dose-only effect, or another doubt; inactive = no such curve, though single readings can be large; an effect the other way counts as inactive or inconclusive.

Molecular target: Cytochrome P450 2C9 (Homo sapiens) (UniProt P11712)
Sequence (P11712 whole entry, looked up): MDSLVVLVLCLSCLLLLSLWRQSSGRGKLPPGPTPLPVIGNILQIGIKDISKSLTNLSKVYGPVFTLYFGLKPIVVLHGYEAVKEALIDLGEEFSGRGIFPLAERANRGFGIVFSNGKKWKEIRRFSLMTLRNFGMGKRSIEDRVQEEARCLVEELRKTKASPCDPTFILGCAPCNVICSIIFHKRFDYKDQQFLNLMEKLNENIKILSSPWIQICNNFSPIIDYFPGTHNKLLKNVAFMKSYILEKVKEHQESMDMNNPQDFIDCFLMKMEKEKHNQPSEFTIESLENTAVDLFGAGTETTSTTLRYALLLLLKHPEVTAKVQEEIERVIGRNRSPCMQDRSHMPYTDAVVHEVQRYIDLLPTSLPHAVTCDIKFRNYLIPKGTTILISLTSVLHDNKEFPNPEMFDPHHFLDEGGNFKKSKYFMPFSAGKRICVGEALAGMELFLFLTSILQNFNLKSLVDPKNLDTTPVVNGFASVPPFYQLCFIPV
Assay: qHTS Assay for Inhibitors and Substrates of Cytochrome P450 2C9 (AID 883); note: nearly all actives have a fitted effect of over 60% in size; note: potency is the fitted concentration of half-maximal effect; for activity change, negative = inhibition: % is set by controls: 0 for no effect and ±100 for the full control effect
Conditions: recombinant CYP2C9, luciferin-H luminescence, 60 min; series mostly up to 57.1 µM; activity change, negative = inhibition: at the top concentration
Summary of the method: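 CYP2C9 deoxyluciferin hydroxylation, 37C, 60 min with NADPH regeneration; 10nM enzyme, 100uM Luciferin-H (KM). Glo detection reagent stopped reaction; luminescence normalized to sulphaphenazole (57uM) full inhibition.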

Compound | activity change, negative = inhibition | Potency
NC[C@](O)(CS(=O)(=O)O)c1ccc(Cl)cc1 | -21.9% (inactive) | 
CO[C@@]12C[C@@H](COC(=O)c3cncc(Br)c3)CN(C)[C@H]1Cc1cn(C)c3cccc2c13 | 13% (inactive) | 
O=C(O)[C@H]1CCCNC1 | -5.02% (inactive) | 
O=C(O)[C@H]1CN(CCCP(=O)(O)O)CCN1 | -6.6% (inactive) | 
CC(N)=NCCCC[C@H](N)C(=O)O | 41.1% (inactive) | 
CC(C)[C@@H]1[C@H]2CC[C@H](C2)[C@H]1N | 4.34% (inactive) | 
N[C@H](CCC(=O)N[C@H](CSN=O)C(=O)NCC(=O)O)C(=O)O |  | 5.01 µM (active)
S=C(S)O[C@@H]1C[C@@H]2C[C@H]1[C@@H]1CCC[C@H]21 |  | 3.98 µM (active)

Molecular target: Cytochrome P450 3A4 (Homo sapiens) (UniProt P08684)
Sequence (P08684 whole entry, looked up): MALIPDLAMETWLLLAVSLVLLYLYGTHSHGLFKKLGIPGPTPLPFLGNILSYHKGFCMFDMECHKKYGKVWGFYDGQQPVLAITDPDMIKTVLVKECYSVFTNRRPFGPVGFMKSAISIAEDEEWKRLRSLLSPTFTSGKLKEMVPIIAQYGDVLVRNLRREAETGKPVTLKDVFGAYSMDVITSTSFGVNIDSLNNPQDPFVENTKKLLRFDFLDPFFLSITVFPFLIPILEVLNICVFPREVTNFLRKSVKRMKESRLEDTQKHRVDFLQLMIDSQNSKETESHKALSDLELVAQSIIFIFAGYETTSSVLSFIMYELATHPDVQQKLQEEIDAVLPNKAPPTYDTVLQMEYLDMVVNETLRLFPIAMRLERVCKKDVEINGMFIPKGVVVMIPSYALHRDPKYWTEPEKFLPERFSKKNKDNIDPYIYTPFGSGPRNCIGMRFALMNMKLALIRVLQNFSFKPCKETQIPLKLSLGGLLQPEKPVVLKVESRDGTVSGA
Assay: qHTS Assay for Inhibitors and Substrates of Cytochrome P450 3A4 (AID 884); note: nearly all actives have a fitted effect of over 50% in size; note: potency is the fitted concentration of half-maximal effect; for activity change, negative = inhibition: % is set by controls: 0 for no effect and ±100 for the full control effect
Conditions: recombinant CYP3A4, Luciferin-PPXE luminescence; series mostly up to 57.1 µM; activity change, negative = inhibition: at the top concentration
Summary of the method: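 Luminescent readout of luciferin produced by CYP3A4 (20 nM) dealkylation of Luciferin-PPXE, 25 uM (its KM). NADPH-driven reaction ran 60 min at RT after 10 min compound preincubation; data scaled to 57 uM ketoconazole as 100% inhibition.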

Compound | activity change, negative = inhibition | Potency
N[C@H](Cc1cnc[nH]1)C(=O)O | -4.88% (inactive) | 
O=C(O)[C@H]1CN(CCCP(=O)(O)O)CCN1 | -4.14% (inactive) | 
CC(N)=NCCCC[C@H](N)C(=O)O | 14.4% (inactive) | 
S=C(S)O[C@@H]1C[C@@H]2C[C@H]1[C@@H]1CCC[C@H]21 |  | 3.98 µM (active)

Molecular target: Cytochrome P450 3A4 (Homo sapiens) (UniProt P08684)
Assay: qHTS Assay for Activators of Cytochrome P450 3A4 (AID 885); note: nearly all actives have a fitted effect of over 65% in size
Conditions: recombinant CYP3A4, Luciferin-PPXE luminescence, 60 min; series mostly up to 57.1 µM; activity change, positive = activation: at the top concentration
Summary of the method: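 Human CYP3A4 dealkylates Luciferin-PPXE to luciferin, which luciferase detection converts to light. Substrate was at its KM (25uM), buffer 200mM KPO4, reaction 60 min at RT.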

Compound | activity change, positive = activation | Potency
CC[N+](C)(CC)CCC[n+]1c(-c2ccccc2)c2cc(N)ccc2c2ccc(N)cc21 | -65.3% [at 25.6 µM] (inactive) | 
NC[C@](O)(CS(=O)(=O)O)c1ccc(Cl)cc1 | -51.5% (inactive) | 
CO[C@@]12C[C@@H](COC(=O)c3cncc(Br)c3)CN(C)[C@H]1Cc1cn(C)c3cccc2c13 | -60.4% [at 25.6 µM] (inactive) | 
COc1ccccc1NC(=O)Nc1nc(-c2cccnc2)nc2ccccc12 | -42.8% (inactive) | 
CC1=C(\C=C/C(C)=C/C=C\C(C)=C\C(=O)O)C(C)(C)CCC1 |  | inactive
CCN(Cc1ccncc1)C(=O)[C@@H](CO)c1ccccc1 | -67.2% [at 25.6 µM] (inactive) | 
CNCC[C@H](Oc1ccccc1OC)c1ccccc1 |  | inactive
C[C@H](N=C(NC#N)Nc1ccncc1)C(C)(C)C |  | inactive
C[C@@H](CCc1ccc(O)cc1)NCCc1ccc(O)c(O)c1 | -30.2% (inactive) | 
CC(C)[C@@H]1[C@H]2CC[C@H](C2)[C@H]1N | -53.6% (inactive) | 
S=C(S)O[C@@H]1C[C@@H]2C[C@H]1[C@@H]1CCC[C@H]21 |  | inactive

Molecular target: Cytochrome P450 2D6 (Homo sapiens) (UniProt P10635)
Sequence (P10635 whole entry, looked up): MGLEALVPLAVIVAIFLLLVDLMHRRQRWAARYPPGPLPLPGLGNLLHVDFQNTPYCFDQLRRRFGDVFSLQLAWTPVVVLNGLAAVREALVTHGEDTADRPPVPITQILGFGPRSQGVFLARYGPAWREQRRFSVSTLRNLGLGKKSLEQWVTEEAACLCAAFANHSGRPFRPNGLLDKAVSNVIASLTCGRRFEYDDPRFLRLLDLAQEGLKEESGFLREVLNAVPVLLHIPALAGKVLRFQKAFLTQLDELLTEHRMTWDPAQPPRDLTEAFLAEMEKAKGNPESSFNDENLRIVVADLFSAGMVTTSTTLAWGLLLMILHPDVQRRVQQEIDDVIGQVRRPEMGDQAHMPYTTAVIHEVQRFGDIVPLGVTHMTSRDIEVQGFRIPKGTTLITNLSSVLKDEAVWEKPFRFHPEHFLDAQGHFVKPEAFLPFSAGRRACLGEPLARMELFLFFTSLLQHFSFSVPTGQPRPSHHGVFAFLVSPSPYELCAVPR
Assay: qHTS Assay for Inhibitors and Substrates of Cytochrome P450 2D6 (AID 891); note: nearly all actives have a fitted effect of over 60% in size; note: potency is the fitted concentration of half-maximal effect;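 for activity change, negative = inhibition: luciferin methyl ether substrate demethylated by CYP2D6 with NADPH regeneration; % is set by controls: 0 for no effect and ±100 for the full control effect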
Conditions: recombinant CYP2D6, luciferin-ME EGE luminescence; series mostly up to 57.1 µM; activity change, negative = inhibition: at the top concentration
Summary of the method: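 Luminescent read-out of luciferin formed by 5 nM human CYP2D6 demethylating 30 uM Luciferin-ME EGE (Km level) over 60 min at room temperature after NADPH regeneration addition. Data normalized to full inhibition by 1.43 uM quinidine.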

Compound | Potency | activity change, negative = inhibition
CC[N+](C)(CC)CCC[n+]1c(-c2ccccc2)c2cc(N)ccc2c2ccc(N)cc21 | 6.31 µM (active) | 
NC[C@](O)(CS(=O)(=O)O)c1ccc(Cl)cc1 |  | 7.96% (inactive)
CO[C@@]12C[C@@H](COC(=O)c3cncc(Br)c3)CN(C)[C@H]1Cc1cn(C)c3cccc2c13 | 39.8 nM (active) and 2.5 nM (active) and 20 nM (active) | 
CC1=C(\C=C/C(C)=C/C=C\C(C)=C\C(=O)O)C(C)(C)CCC1 | inactive and 2 µM (active) | 
O=C(O)[C@H]1CCCNC1 |  | 2.39% (inactive)
O=C(O)[C@H]1CN(CCCP(=O)(O)O)CCN1 |  | -3.81% (inactive)
CCN(Cc1ccncc1)C(=O)[C@@H](CO)c1ccccc1 |  | -9.64% (inactive)
CNCC[C@H](Oc1ccccc1OC)c1ccccc1 | 5.01 µM (active) and 1.26 µM (active) | 
C[C@H](N=C(NC#N)Nc1ccncc1)C(C)(C)C |  | 0.296% (inactive)
